This note sets out measurements from PubChem BioAssay (NCI).

About 83,000 compounds went through this panel and 20% of them were active in at least one assay; those are over-represented in the sample as a whole.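 Method: cells in 96-well plates; compound added at one concentration; 48 h incubation; percent growth measured; values under 10 scored active.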 Values without a mark were called inactive. Activity calls are given as the source filed them.

What all share (experiment): NCI-60 one-dose screen, 48 h (100 = growth as untreated, 0 = no growth, -100 = all killed)
Holding throughout (conditions): 10 µM unless noted

The test system of assay [1] is NCI-H23 lung.
The subject of assay [2] is NCI-H322M lung.
Assay [3] concerns HOP-62 NSCLC.
Assay [4] deals with NCI-H460 lung.
For assay [5], the system named is HOP-92 NSCLC.
Assay [6] deals with NCI-H522 lung.
For assay [7], the system named is A549/ATCC NSCLC.
Assay [8] has as its system 786-0 renal.
Assay [9] has as its system COLO 205 colon.
Assay [10] relates to DU-145 prostate.
For assay [11], the system named is K-562 leukemia.
The test system of assay [12] is MALME-3M melanoma.
In assay [13] the test system is MDA-MB-231 breast.
The test system of assay [14] is RXF 393 renal.
Assay [15] concerns SF-268 CNS.
Assay [16] deals with SF-295 CNS.
The test system of assay [17] is SF-539 CNS.
Assay [18] has as its system UACC-257 melanoma.
In assay [19] the test system is M14 melanoma.
Assay [20] has as its system HCT-15 colon.

On to `O=C(Nc1ccc(N2CCNCC2)cn1)c1[nH]ncc1Nc1ncnc2sc3c(c12)CCC3`, for which the growth in [1] is 10.7%; in assay [2] it was 63.8%; in [3], 76.2%; in assay [4], -59.2% (active); in assay [5] it was 37.9%; in assay [6] it was 35.9%. For the same compound, the growth in assay [7] was -51.7% (active); in assay [8], -85.5% (active); in assay [9], 22.8%; in assay [10] it was -52.1% (active); in assay [11], -65.2% (active); in assay [12] it was -47.7% (active). For the same compound, the growth in [13] is -48.9% (active); in [14], 18.6%; in [15], 37.8%; in assay [16], 104%; in assay [17], -51% (active); in [18], 67.8%. Further, the growth in assay [19] is -60.7% (active); in [20], -85.6% (active).
For `Clc1ccc(Nc2nnc(-c3ccc4c(c3)OCO4)o2)cc1`, the growth in assay [1] was 101%; in assay [2], 98.9%; in assay [3], 114%; in [4], 103%; in assay [5] it was 99.8%; in [6] it was 80.9%. Besides, the growth is 97.8% in assay [7]; 97.9% in assay [8]; 107% in [9]; 98.9% in assay [10]; 62.4% in assay [11]; 99% in [12]. For the same compound, the growth is 108% in [13]; 130% in [14]; 107% in [15]; 115% in assay [16]; 104% in assay [17]; 100% in assay [18]. Further, the growth is 102% in assay [19] and 95.8% in assay [20].
Take `Cc1c(-c2csc(-n3nc(C(F)(F)F)cc3C(F)(F)F)n2)no[n+]1[O-]`: the growth was 98.4% in assay [1]; 98.8% in assay [2]; 100% in [3]; 98.9% in [4]; 96.3% in [5]; 87.4% in [6]. The growth in assay [7] was 95.3%; in assay [8], 97.5%; in assay [9], 112%; in [10] it was 105%; in [11], 93.1%; in [12] it was 96.8%. The growth in assay [13] is 96.5%; in assay [14] it was 101%; in [15], 96.1%; in assay [16], 93.9%; in assay [17], 99.1%; in assay [18] it was 98.5%. In addition, the results for the growth in assay [19] and in assay [20] were 90.2% and 95.4%, respectively.
Take `CN1CCN(Cc2ccc(NC(=O)c3cncc(C#Cc4nc(N)nc5[nH]ncc45)c3)cc2C(F)(F)F)CC1`: the growth in [1] was 102%; in assay [2] it was 114%; in assay [3], 122%; in [4], 112%; in [5] it was 77.8%; in assay [6], -37.1% (active). Further, the growth in [7] is 103%; in assay [8], 111%; in assay [9] it was 21.6%; in [10] it was 74.7%; in assay [11], 4.75% (active); in assay [12] it was 68.6%. The growth in assay [13] is 100%; in assay [14], 79.2%; in assay [15], 102%; in assay [16], 108%; in assay [17] it was 104%; in assay [18], 83.1%. For the same compound, the growth in [19] was 89.4%; in [20] it was 97.8%.
For `O=C1c2cc(Cl)ccc2Oc2cc([N+](=O)[O-])ccc2N1c1ccc(F)cc1F`, the growth in assay [1] is 94.1%; in [2], 92.5%; in assay [3], 87.8%; in [4], 93.2%; in assay [5], 98.9%; in assay [6], 49.9%. The growth in [7] was 66.7%; in [8], 93.6%; in assay [9] it was 96.5%; in assay [10], 89.8%; in [11], 78.8%; in assay [12] it was 103%. Further, the growth in assay [13] is 83%; in assay [14], 89.6%; in assay [15] it was 72.9%; in assay [16] it was 94.6%; in [17], 96.7%; in assay [18], 91%. The growth in assay [19] is 99.2%; in [20], 86.9%.
In the case of `CC(=O)Nc1nc2c(s1)CCc1c-2cn(S(=O)(=O)c2ccccc2)c1-c1ccccc1`, the growth in [1] is 82.1%; in assay [2], 79.4%; in assay [3] it was 101%; in assay [4], 75.3%; in [5], 87.4%; in [6], 54.5%. Further, the growth in [7] was 53.4%; in assay [8] it was 88.3%; in [9], 75.3%; in assay [10] it was 78.4%; in assay [11], 37.9%; in assay [12], -23.6% (active). In addition, the growth in assay [13] is 73.6%; in assay [14], 85%; in [15] it was 71.4%; in assay [16], 43.5%; in assay [17] it was 93.5%; in assay [18] it was 93%. Besides, the growth in assay [19] was 36.9%; in assay [20], 51.9%.
As to `COc1cc(C(C)n2cc(-c3ccccc3)nn2)ccc1OC1CCCC1` (stereo not given), the growth is 45.4% in [1]; 78% in [2]; 52.7% in [3]; 74.1% in [4]; 54.7% in assay [5]; 51.2% in [6]. The growth in assay [7] was 61.3%; in assay [8], 72.7%; in assay [9], 91.8%; in assay [10] it was 85.6%; in assay [11], 34%; in assay [12], 63.7%. Further, the growth in [13] is 76%; in assay [14], 83.1%; in assay [15] it was 72%; in assay [16], 47.1%; in assay [17] it was 69.3%; in assay [18], 55.4%. Moreover, the growth was 82.8% in assay [19] and 62.2% in [20].
As to `Brc1ccc(Oc2ccc(Nc3ncnc4onc(-c5ccccc5)c34)cc2)cc1`, the growth in assay [1] is 94.3%; in assay [2] it was 110%; in assay [3], 99.8%; in assay [4] it was 103%; in [5], 110%; in [6], 97.8%. Further, the growth in [7] was 95.5%; in [8], 98.5%; in assay [9] it was 112%; in [10], 102%; in assay [11], 92.4%; in assay [12], 103%. Moreover, the growth was 98.3% in assay [13]; 103% in assay [14]; 96.7% in assay [15]; 92.2% in [16]; 96.2% in assay [17]; 98% in [18]. The growth was 98.3% in [19] and 103% in assay [20].
